Inconclusive results are not listed. Values without a mark were called inactive. Calls of active or inactive are those of the source. Calls come from the whole dose curve; as a rule, active = well fitted inhibition curve with a large enough effect in the signal ratio in the repeat runs; inconclusive = weak or mixed curves, or effect the other way; inactive = flat fitted curve, though single readings scatter; the % refers to the signal ratio.
Test: qHTS assay for small molecule disruptors of the mitochondrial membrane potential (AID 720635)
Conditions: HepG2 mitochondrial membrane potential, Mito-MPS dye ratio; series mostly up to 83.2 µM; ratio activity, negative = MMP loss: at the top concentration
Text: U.S. Tox21 Program National Center for Advancing Translational Sciences [NCATS] NIH Chemical Genomics Center [NCGC] U.S. Environmental Protection Agency [EPA] National Institutes of Environmental Health Sciences [NIEHS] National Toxicology Program [NTP] U.S. Food and Drug Administration [FDA] Tox21 Assay Overview: Mitochondrial membrane potential (MMP), one of the parameters for mitochondrial function, is generated by mitochondrial electron transport chain that creates an electrochemical gradient by a series of redox reactions. This gradient drives the synthesis of ATP, a crucial molecule for various cellular processes. Measuring MMP in living cells is commonly used to assess the effect of chemicals on mitochondrial function. […] The dye accumulates in the mitochondria of healthy cells as aggregates, with red fluorescence. The mitochondrial potential collapses and the dye can no longer accumulate in the mitochondria and remains in the cytoplasm in monomers, with green fluorescence.
Tox21 Assay Protocol Summary: 2,000 HepG2 cells in 5 uL/well were dispensed into black, clear-bottom 1536-well plates using a Multidrop Combi (Thermo Scientific) dispenser. The assay plates were incubated overnight at 37C to allow cells to attach to the wells, followed by the transfer of 23 nL compound or DMSO vehicle by a pin tool (Kalypsys). The plates were incubated for 1 hr at 37C and 5% CO2, followed by the addition of 5 uL of 2X Mito-MPS dye (BD Biosciences) into each well using Flying Reagent Dispenser (Aurora Discovery) and then following 30 min incubation at 37C. Fluorescence intensity (490nm excitation and 535nm emission for monomers; and 540nm excitation and 590nm emissions for aggregates) was measured using an Envision plate reader.
% is set by controls: 0 for no effect and ±100 for the full control effect; potency is the fitted concentration of half-maximal effect.

| Structure (SMILES) | ratio activity, negative = MMP loss | Potency |
| --- | --- | --- |
| C1CSCCS1 | 18.9% | – |
| CCCCNC(=S)NCCCC | -28% | – |
| O=Cc1ccc(F)c(Br)c1 | 11.9% | – |
| O=C(CC(=O)C(F)(F)F)c1ccccc1 | – | 15.6 µM (active) |
| O=C1CCCCCCCCCCC(=O)OCCO1 | – | 27.3 µM (active) |
| COc1ccccc1N1CCN(CCCNc2cc(=O)n(C)c(=O)n2C)CC1 | – | inactive |
| O=C1CCC(C2CCCCC2)CC1 | -15.9% | – |
| O=C1Nc2ccc([N+](=O)[O-])cc2C1=O | – | 68.5 µM (active) |
| CCCCc1ccc2nc(NC(=O)OC)[nH]c2c1 | – | 0.254 µM (active) |
| CCC(=O)O[C@]1(C(=O)SCF)[C@H](C)C[C@H]2[C@@H]3C[C@H](F)C4=CC(=O)C=C[C@]4(C)[C@@]3(F)[C@@H](O)C[C@@]21C | – | 7.17 µM (active) |
| CC(C)(C)c1cccc(O)c1 | – | 48.6 µM (active) |
| Oc1ccccc1F | 7.72% | – |
| Cc1cc(S(=O)(=O)O)c(N)cc1Cl | 7.84% [at 95.3 µM] | – |
| Cc1cc2c(s1)Nc1ccccc1N=C2N1CCN(C)CC1 | 4.66% | – |
| OCCN(CCO)CCN(CCO)CCO | 26.5% | – |
| CC(C)c1ccccc1 | 10.7% [at 95.3 µM] | – |
| O=c1[nH]cnc2c1ncn2[C@@H]1O[C@H](CO)[C@@H](O)[C@H]1O | 21.9% | – |
| CC[C@H]1CC[C@H](NCc2cc3c(cc2OC)[C@H]2C[C@H]2C(=O)N3C)[C@H](c2ccccc2)N1 | 10.8% | – |
| Nc1ccc2ccccc2c1S(=O)(=O)O | -18.8% [at 95.3 µM] | – |
| Cc1c(-c2ccccc2)oc2c(C(=O)OCCN3CCCCC3)cccc2c1=O | 21.3% [at 39.1 µM] | – |

| Structure (SMILES) | ratio activity, negative = MMP loss | Potency |
| --- | --- | --- |
| Cc1ccccc1C(=O)Nc1ccc(C(=O)N2CCCC(O)c3cc(Cl)ccc32)c(C)c1 (stereo not given) | – | 10.6 µM (active) |
| CC1(C)O[C@@H]2C[C@H]3[C@@H]4CCC5=CC(=O)CC[C@]5(C)[C@@]4(F)[C@@H](O)C[C@]3(C)[C@]2(C(=O)CCl)O1 | – | 8.04 µM (active) |
| CNCCC(Oc1ccccc1OC)c1ccccc1 (stereo not given) | 28.8% | – |
| CCOC(=O)C(Br)c1ccccc1 (stereo not given) | -17.2% | – |
| CN(CC1(C)CCCO1)S(=O)(=O)c1ccc(Cl)c(S(N)(=O)=O)c1 (stereo not given) | -6.51% | – |
| Cc1cc2nc(N)sc2cc1C | – | 49 µM (active) |
| C=Cc1ccccc1 | – | inactive |
| Cc1ccc([N+](=O)[O-])c(N)c1 | -19.7% | – |
| CCC(=O)Nc1ccc(O)cc1 | 9.89% | – |
| CCCOCCC | 13.8% | – |
| CCCNC(C)(C)COC(=O)c1ccccc1 | 25.8% | – |
| CCCc1c2oc(C(=O)O)cc(=O)c2cc2c(=O)cc(C(=O)O)n(CC)c12 | -14.3% | – |
| C=CCc1cc(OC)c(O)c(C(=O)NCCO)c1 | -12.1% | – |
| O=C(O)c1cccc(Cl)c1Cl | -19.2% | – |
| COc1nc(C)nc(NC(=O)NS(=O)(=O)c2ccccc2OCCCl)n1 | 3.83% | – |
| CC(C)CCCCCCc1ccc(OCCOCCO)cc1 | -1.79% [at 95.3 µM] | – |
| O=C1N(c2ccccc2)c2ccccc2C1(Cc1ccncc1)Cc1ccncc1 | -3.75% | – |
| CC(=O)OC(C)OC(C)=O | 11.7% [at 95.3 µM] | – |
| O=C(O)c1ccccc1Nc1cc(Cl)ccc1C(=O)O | -2.2% | – |
| CCCCCOc1ccc(C2SC(=O)NC2=O)cc1OCC (stereo not given) | – | 29.8 µM (active) |

— PubChem BioAssay (Tox21)
